Data reported in PubChem BioAssay (EPA / NIEHS).
Calls of active or inactive are those of the source. The calls were made as follows: active = hit-call score of the fitted dose curve at least 0.9, where 1 is the maximum; inactive = score below 0.9.

assay: APR_HepG2_NuclearSize_72hr: Apredica 72-hour HepG2 Assay for Nuclear Size (AID 2282925); settings: high-content imaging, actives raise or lower the signal
Description: APR_HepG2_72hr is a cell-based, multiplexed-readout assay that uses HepG2, a human liver cell line, with measurements taken at 72 hours after chemical dosing in a 384-well plate.APR_HepG2_NuclearSize_72hr is one of 10 assay component(s) measured or calculated from the APR_HepG2_72hr assay. It is designed to make measurements of cell phenotype, a form of morphology reporter, as detected with fluorescence intensity signals by HCS Fluorescent Imaging technology.Data from the assay component APR_HepG2_NuclearSize_72hr was analyzed into 1 assay endpoint. This assay endpoint, APR_HepG2_NuclearSize_72hr, was analyzed with bidirectional fitting relative to DMSO as the negative control and baseline of activity. Using a type of morphology reporter, measures of all nuclear dna for gain or loss-of-signal activity can be used to understand the signaling at the nuclear-level. Furthermore, this assay endpoint can be referred to as a primary readout, because this assay has produced multiple assay endpoints where this one serves a signaling function. To generalize the intended target to other relatable targets, this assay endpoint is annotated to the cell morphology intended target family, where the subfamily is organelle conformation.
Cells were treated with dimethyl sulfoxide (DMSO) as a solvent control at a final concentration of 0.5% v/v or with compounds in DMSO with a resulting final DMSO concentration of 0.5% v/v. Compound treatment was done at concentrations of 0.39, 0.78, 1.56, 3.12, 6.24, 12.5, 25, 50, 100, and 200 uM in duplicate on each plate. Cells were treated with compounds for 1, 24, or 72 hr. Carbonyl […] m-chloro-phenylhydrazone (CCCP) and taxol were used as positive controls for mitochondrial function and cytoskeletal stability, respectively; DMSO served as the negative control for this experiment. Cells were fixed by the direct addition of 50 uL formaldehyde in Hank's Balanced Salt Solution (HBSS) to a final concentration of 3.7%. After incubation in the fixation medium for 30 min at room temperature (293-298 K), cells were rinsed twice with HBSS and treated with cell permeabilization buffer (16 uL of 0.5% Triton X-100) for 10 min at room temperature (293-298 K) before labeling. For mitochondrial membrane potential and mitochondrial measurements, pre-fixed cells were incubated with 50 uL of MitoTracker Red CMXRos (Invitrogen) at a concentration of 250 nM for 30 min before fixation. In the remaining cases, post-fixed cells were labeled by incubation with a multiplexed mixture of primary antibodies in HBSS for 60 min at room temperature (293-298 K) to detect immunoreactivity of c-Jun (1:500), phospho-histone H3 (1:100), phospho-histone H2A.x (1:200), p53 (1:400), alpha-tubulin (1:200) and Hoechst 33342 (2 ug/mL). Cells were labeled for multiplexed imaging on two separate plates: a) Hoechst 33342, MitoTracker Red, phospho-histone H3, and alpha-tubulin, and b) Hoechst 33342, phospho-histone H2A.x, and c-Jun. A final rinse with HBSS (50 uL) was performed before analysis. The primary and secondary antibodies for the proteins were phospho-histone H3 (rabbit anti-phospho-histone H3 and FITC-donkey anti-rabbit IgG), phospho-histone H2A.x (mouse anti-phospho-histone H2A.x and FITC-donkey anti-mouse IgG), c-Jun (rabbit anti-phospho-c-Jun and Cy3-donkey anti-rabbit IgG), p53 (sheep anti-p53 and Cy5-donkey anti-sheep IgG), alpha-tubulin (mouse anti-alpha-tubulin and Cy5-donkey anti-mouse IgG). These antibodies are available as the CellCiphr HepG2 assay kit (Millipore).Digital images of each well were captured using a Cellomics ArrayScan VTI (Thermo Scientific Cellomics) (0.8 NA objective, 0.63x optical coupler, and XF-93 filter set) at 20x magnification. The images were acquired using the autofocus feature of the ArrayScan instrument, which entails the following steps. First, the camera focuses on channel 1 (Hoechst 33342), where nuclei are identified. Second, a Z offset of 1 um is used for capturing mitochondria (MitoTracker Red). […]

Row | Structure (SMILES) | AC50 | outcome
1 | Cc1cc(N=Nc2ccccc2C)ccc1N | 56.3 µM (active) | –
2 | CNC(=O)Oc1cccc2c1OC(C)(C)C2 | – | inactive
3 | OCCCl | – | inactive
4 | c1ccc2c(c1)oc1ccccc12 | – | inactive
5 | Nc1ccc(Cl)cc1N | – | inactive
6 | CCC(C)c1ccc(O)cc1 (stereo not given) | – | inactive
7 | CC(C)(C)OOC(=O)c1ccccc1 | – | inactive
8 | C1=Cc2cccc3cccc1c23 | – | inactive
9 | CCCCCCCCOC(=O)c1ccc(C(=O)OCCCCCCCC)c(C(=O)OCCCCCCCC)c1 | – | inactive
10 | Oc1ccc2ccc3cccc4ccc1c2c34 | 69.6 µM (active) | –
11 | O=C(N[C@H](c1ccccc1)[C@@H]1CN2CCC1CC2)c1c(Cl)ccc(C(F)(F)F)c1Cl | – | inactive
12 | Clc1ccc(C(c2ccc(Cl)cc2)C(Cl)Cl)cc1 | – | inactive
13 | Clc1ccc(Cl)c(Cl)c1 | – | inactive
14 | CCCSC(=O)N(CCC)CCC | – | inactive
15 | Clc1ccccc1Cl | – | inactive
16 | Brc1ccc(Oc2ccccc2)cc1 | – | inactive
17 | C=CCc1ccc2c(c1)OCO2 | – | inactive
18 | N#CC(Br)(Br)C(N)=O | – | inactive
19 | CC(C)COC(=O)c1ccccc1C(=O)OCC(C)C | – | inactive
20 | COc1cc(C=O)cc2c1[C@H](COC(N)=O)[C@]1(OC(C)=O)ON2C[C@H]2[C@@H]1N2C(C)=O | – | inactive

Row | Structure (SMILES) | AC50 | outcome
21 | ClC1=C(Cl)C2(Cl)C3C(Cl)C=CC3C1(Cl)C2(Cl)Cl (stereo not given) | – | inactive
22 | O=C1CCCO1 | – | inactive
23 | c1ccc(NNc2ccccc2)cc1 | – | inactive
24 | COC(=O)c1ccccc1N | – | inactive
25 | CCCCCOC(=O)c1ccccc1C(=O)OCCCCC | – | inactive
26 | CN(C)c1ccc(C(=O)c2ccc(N(C)C)cc2)cc1 | 1.91 µM (active) | –
27 | Nc1ccc([N+](=O)[O-])cc1 | – | inactive
28 | COC(=O)Nc1nc2ccccc2[nH]1 | 9.08 µM (active) | –
29 | ClC1=C(Cl)[C@]2(Cl)[C@H]3[C@H]([C@@H]4C=C[C@H]3C4)[C@@]1(Cl)C2(Cl)Cl | – | inactive
30 | [O-][Cl+]O | 157 µM (active) | –
31 | CCC12COCN1COC2 | – | inactive
32 | CCCCC(CC)COC(=O)c1ccc(C(=O)OCC(CC)CCCC)c(C(=O)OCC(CC)CCCC)c1 (stereo not given) | – | inactive
33 | COP(=S)(OC)SCN1C(=O)c2ccccc2C1=O | – | inactive
34 | Oc1ccccc1Cl | – | inactive
35 | c1ccc(N=Nc2ccccc2)cc1 | – | inactive
36 | C[C@]12C=CC3=C4CCC(=O)C=C4CC[C@H]3[C@@H]1CC[C@@H]2O | – | inactive
37 | Clc1ccc(C(c2ccc(Cl)cc2)C(Cl)(Cl)Cl)cc1 | – | inactive
38 | CCNS(=O)(=O)C(F)(F)C(F)(F)C(F)(F)C(F)(F)C(F)(F)C(F)(F)C(F)(F)C(F)(F)F | 105 µM (active) | –
39 | CN(C)c1ccccc1 | – | inactive
40 | CC(C)(C)OOC(C)(C)CCC(C)(C)OOC(C)(C)C | – | inactive
